The source of these data is PubChem BioAssay (NCI).

About 83,000 compounds went through this panel and 20% of them were active in at least one assay; those are over-represented in the sample as a whole.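 Single-concentration screen, 48 h exposure, 96-well plates. Endpoint: percent growth. Below 10 = active.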 Active and inactive are the calls of the source.

This assay deals with NCI-H226 lung. Put plainly: NCI-60 one-dose screen, 48 h (100 = growth as untreated, 0 = no growth, -100 = all killed). The settings on record: 10 µM unless noted.
For `CC(=O)Nc1ccc(-n2cnc3cc(-c4ccc(O)cc4)ccc32)cc1C(F)(F)F`, the growth is 44.8% (inactive).

On to `CN(C)CCn1c2ccccc2c2nc3cc4ccccc4cc3nc21`, for which the growth is 26.8% (inactive).

`COc1cc2oc(-c3cccc(C(=O)Nc4cccc([N+](=O)[O-])c4)c3)cc(=O)c2c(OC)c1OC`: the growth was -18.5% (active).

As for `Cc1cccc(NC(=O)[C@]23CCC(C)(C)CC2C2=CCC4[C@@]5(C)C[C@@H](O)[C@H](O)[C@@](C)(CO)C5CC[C@@]4(C)[C@]2(C)CC3)c1` (some centres not stated), the growth is -17.8% (active).

Turning to `O=C(/C=C/c1cccc(OCc2ccccc2)c1)c1nc2ccccc2[nH]1`, the growth was 1.49% (active).

In the case of `COc1ccc(N2N=C(c3ccc4c(c3)OCO4)CC2c2cccc(NC(=O)CCNS(=O)(=O)c3ccc(Cl)cc3)c2)cc1` (configuration not stated), the growth is 30.8% (inactive).

In the case of `CN(C)c1ccnc(CNCCSC2(c3ccccc3)c3ccccc3C=Cc3ccccc32)c1`, the growth was 16.7% (inactive).

In the case of `CC1=C(C(=O)c2ccccc2)C(c2ccc(-n3cncn3)cc2)n2c(nc3ccccc32)N1` (configuration not stated), the growth was 87.4% (inactive).

In the case of `Cc1cnc(C(=O)NNc2nc3cc(F)ccc3n3c(C(=O)N4CC5CC(C4)N5)ccc23)cn1`, the growth was 12.5% (inactive).

Consider `CN(C)CCCNC(=O)c1cc(NC(=O)c2cc(NC(=O)c3ccc(C#Cc4ccccc4)cc3)cn2C)cn1C`, for which the growth was 4.56% (active).

For `N/C(=N\N=C\c1ccc([N+](=O)[O-])cc1)c1c(N)nc(=S)[nH]c1-c1ccc(Cl)cc1Cl`, the growth was 82.1% (inactive).

As to `C=C1CCC2C3(C)COC(c4cccc(F)c4)OC3CCC2(C)C1C/C=C1/C(=O)OCC1O` (configuration not stated), the growth was 30.7% (inactive).
